USP28 inh – human USP28 deubiquitinase inhibition | Q96RU2 | 3% of 47,000 active | AID 1645857 | inhibition, % at 25 µM | purified USP28, Ub-rhodamine cleavage fluorescence, 30 min
Target sequence (Q96RU2 whole entry, looked up): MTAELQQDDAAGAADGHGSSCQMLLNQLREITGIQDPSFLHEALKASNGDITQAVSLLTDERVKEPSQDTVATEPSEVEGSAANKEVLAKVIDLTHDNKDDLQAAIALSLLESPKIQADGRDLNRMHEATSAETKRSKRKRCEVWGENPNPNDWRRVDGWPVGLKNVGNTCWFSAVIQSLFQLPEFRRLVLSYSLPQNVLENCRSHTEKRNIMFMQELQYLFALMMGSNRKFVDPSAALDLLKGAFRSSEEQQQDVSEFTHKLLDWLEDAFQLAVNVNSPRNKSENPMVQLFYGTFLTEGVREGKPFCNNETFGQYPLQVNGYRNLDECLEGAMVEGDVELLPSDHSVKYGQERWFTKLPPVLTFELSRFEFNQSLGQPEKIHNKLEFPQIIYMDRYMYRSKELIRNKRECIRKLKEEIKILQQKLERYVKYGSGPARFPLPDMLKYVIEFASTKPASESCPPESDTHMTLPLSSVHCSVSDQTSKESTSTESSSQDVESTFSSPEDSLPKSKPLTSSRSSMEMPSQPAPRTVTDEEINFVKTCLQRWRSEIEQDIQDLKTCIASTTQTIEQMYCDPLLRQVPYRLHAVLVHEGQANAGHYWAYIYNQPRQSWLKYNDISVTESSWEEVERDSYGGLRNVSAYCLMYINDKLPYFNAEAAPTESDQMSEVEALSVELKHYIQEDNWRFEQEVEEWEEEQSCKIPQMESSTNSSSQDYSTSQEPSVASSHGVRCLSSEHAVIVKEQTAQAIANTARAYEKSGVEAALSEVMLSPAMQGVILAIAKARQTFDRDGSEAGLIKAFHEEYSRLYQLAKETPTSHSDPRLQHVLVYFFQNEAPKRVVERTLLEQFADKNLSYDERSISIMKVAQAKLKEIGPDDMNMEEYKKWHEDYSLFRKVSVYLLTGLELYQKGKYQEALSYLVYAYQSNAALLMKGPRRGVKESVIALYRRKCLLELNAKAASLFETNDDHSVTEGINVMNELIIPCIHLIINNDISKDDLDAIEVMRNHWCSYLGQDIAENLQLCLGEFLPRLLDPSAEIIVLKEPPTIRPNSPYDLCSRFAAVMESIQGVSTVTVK
USP17 block – inhibitors of human USP17 deubiquitinase. A8MUK1. purified USP17, Ub-rhodamine cleavage fluorescence, 3 h. inhibition, % at 50 µM. 6.5% of 47,000 active. AID 1645855
USP30 inh – blocks human USP30 ubiquitin-rhodamine cleavage. purified USP30, Ub-rhodamine cleavage fluorescence. inhibition, % at 25 µM. 5.3% of 47,000 active. AID 1645860
OTUD3 inh – human OTUD3 deubiquitinase inhibition; Q5T2D3; 0.7% of 47,000 active; inhibition, % at 25 µM; purified OTUD3, Ub-rhodamine fluorescence, 2 h; AID 1645858
An asterisk follows results filed as active; i = inactive; · = no result shown. A selection: hits, their analogues and other compounds. The true share with any hit is near 11%. No stated cut-off is given here; in the data, active means inhibition above about 30%; inactive means the rest.

SMILES	USP28 inh	USP17 block	USP30 inh	OTUD3 inh
CSc1ncccc1C(=O)Nc1ccnn1Cc1ccccc1Cl	6	8	15	3
CCc1ccc(NC2=NC(c3cccnc3)n3c(nc(C)cc3=O)N2)cc1 (configuration not stated)	1	-4	-14	-9
COc1cc2cc(C(=O)NCC(=O)Nc3nc4ccccc4s3)n(C)c2cc1OC	5	33*	19	4
COc1ccc(NC(=O)C2CCCN(S(=O)(=O)N3CCC(C)CC3)C2)cc1 (configuration not stated)	0	38*	16	0
Cc1ccc(CNC(=O)[C@H](C)N2C(=O)N3CCc4c([nH]c5ccccc45)[C@@]3(C)C2=O)cc1	-20	-15	-4	-11
Clc1ccc(N2CCN(c3ncnc4sc5c(c34)CCCC5)CC2)cc1Cl	·	0	·	5
O=C(Cc1noc(-c2ccc(F)cc2)n1)Nc1ccccc1	-45	-28	-198	-41
COc1cc(C)cc2c1C(=O)c1c(cc(O)c(Cl)c1O)C2=O	80*	74*	7	76*
CCN1CCc2c(sc(NC(=O)CSc3ccc(Cl)cc3)c2C(N)=O)C1	15	34*	28	-3
COc1cc2c(cc1NC(=O)c1ccc(-n3cnnn3)cc1)oc1ccccc12	-6	53*	-6	-12
COc1ccc(C(=O)Nc2n[nH]c(C)c2-c2cccc(C)c2)c(OC)c1	34*	23	72*	10
Cn1c2ccccc2c2ncn(Cc3ccc(F)cc3)c(=O)c21	32*	71*	34*	14
CCN(c1ccc(NC(=O)CSc2nnc(-c3ccccc3)n2-c2ccc(OC)c(OC)c2)cc1)C(C)C	41*	63*	46*	21
O=C(CCCc1c[nH]c2ccccc12)N1CCN(C(=O)c2ccc(Cl)cc2Cl)CC1	2	3	7	-1
CC1CCN(C(=O)Nc2ccc3ccccc3c2)Cc2nc3ccccc3n21 (configuration not stated)	7	28	33*	-14
CC(C)c1cc(NCc2ccccc2)n2nc(-c3cccnc3)nc2n1	20	27	55*	9
Cc1cccc(NC(=O)NCCN2CCc3ccccc3C2)c1	-1	-1	0	-3
COc1ccc2cc(C(C)C(=O)NCc3ccc(CS(N)(=O)=O)cc3)ccc2c1 (configuration not stated)	16	1	28	0
Cc1ccc(NC(=O)C2C3C=CC4(O3)C2C(=O)N(CCc2ccccc2)C4C(=O)NC2CCCCC2)cc1Cl (configuration not stated)	7	26	7	22
CCN(CC)S(=O)(=O)c1cc(C(=O)Oc2ccc(-c3ccc(C#N)cc3)cc2)ccc1C	20	30	4	7
Cc1ccc(NC(=O)Cn2cnc3c(nnn3-c3ccc(Cl)cc3)c2=O)cc1	-11	-9	-41	-7
O=c1ccc(-c2nnc3c4ccccc4c(Cc4ccccc4)nn23)n[nH]1	10	3	0	7
O=C(COc1ccc(-n2cnnn2)cc1)Nc1cc(Cl)ccc1Oc1ccccc1	20	17	6	7
COc1ccc(-c2ocnc2C(=O)Nc2ccc(C)c(F)c2)cc1	·	-2	·	-9
CC(=O)Nc1ccc(NC(=O)C(C)Nc2ccc(Oc3ccccc3)cc2)cc1 (configuration not stated)	0	4	-81	-10
SMILES	USP28 inh	USP17 block	USP30 inh	OTUD3 inh
O=C(Cn1cnc(-c2noc(-c3ccncc3)n2)c1)N1CCN(c2ccccc2F)CC1	5	11	52*	13
C=Cc1ccc(Cn2cccc(S(=O)(=O)N3CCCC3)c2=O)cc1	49*	63*	-59	0
COc1ccc(CN2CC[C@@H]3[C@H]2C(=O)NC[C@H](CCC(=O)NCc2cccnc2)N3C)cc1	34*	-30	38*	25
CC(C)C(NS(=O)(=O)c1ccccc1)C(=O)OCC(=O)Nc1ccc2c(c1)OCO2 (configuration not stated)	8	-14	1	13
COc1cccc(NC(=O)c2cc(S(=O)(=O)N3CCCCCC3)cn2C)c1	25	11	14	12
N#Cc1cccc(NC(=O)Nc2cccn(Cc3ccccc3F)c2=O)c1	82*	85*	27	84*
Cc1ccc(N(C)S(=O)(=O)C2CCS(=O)(=O)C2)cc1 (configuration not stated)	18	14	31*	13
Cc1cc(C)n(-c2nc3c(c(=O)n2CC(=O)Nc2cccc(F)c2)CCC3)n1	9	12	24	11
O=C(Cc1ccc(-n2c(=O)c3ccccc3n(CC(=O)Nc3ccc(Cl)cc3Cl)c2=O)cc1)NCc1ccco1	10	21	16	3
COc1ccc(-n2ccn3c(CCC(=O)NCc4ccc(F)cc4)nnc3c2=O)cc1	-2	69*	17	10
Cc1cc(C)n(-c2nc(-c3ccc(F)cc3)cc(C(F)(F)F)n2)n1	10	0	13	0
CCc1nccn1Cc1nc(-c2ccc(Cl)cc2)no1	43*	-3	-15	-1
COc1ccc(C(=O)Nc2cccc(C(=O)OCC(=O)c3ccc(Br)cc3)c2)cc1OC	0	34*	8	3
CC(=O)Nc1ccc(C)n(CC(=O)NCc2ccc3c(c2)OCO3)c1=O	1	7	-29	7
CCOC(=O)C1CCN(C(=O)CCC(=O)Nc2ccc(Oc3ccccc3)cc2)CC1	8	21	34*	16
Cc1ccc(-c2nc(Cn3cnc4ccccc4c3=O)cs2)cc1	33*	37*	58*	22
CCn1c(CCNC(=O)c2ccc(Cl)cc2)nc2cccnc21	-65	-101	-392	-68
O=C1CN(C(=O)c2ccc(N3CCC(Cc4ccccc4)CC3)nn2)CCN1	13	-27	3	11
O=C(NCc1ccc(F)cc1)c1ccc(-c2ccccc2F)o1	28	23	17	14
CCOc1ccc(C2=NCCNC3=C2C(c2ccccc2)N(c2ccccc2)C3=O)cc1 (configuration not stated)	20	7	54*	23
CCCCCCCCCc1cc(OC(=O)c2c(CCCCCCCCC)cc(O)cc2O[C@@H]2O[C@H](CO)[C@@H](O)[C@H](O)[C@H]2O)cc(O)c1C(=O)O	101*	100*	104*	101*
O=C(CSc1nnc(-c2ccncc2)o1)N1CCCc2ccccc21	6	1	32*	5
O=C(Nc1nc2c(s1)CN(CC(=O)N1CCCc3ccccc31)CC2)c1cnccn1	-2	0	-75	-6
Cc1ccc(CSc2nnc(CNC(=O)c3ccc(F)cc3)n2-c2ccccc2)cc1	7	11	23	9
CCOc1cc(C2c3c(oc4ccccc4c3=O)C(=O)N2c2nc3ccc(C)cc3s2)ccc1O (configuration not stated)	8	23	35*	1
c1cc(-c2noc(C3CCCO3)n2)ccc1-c1csc(C2CC2)n1 (configuration not stated)	40*	3	-27	5
Cc1cc(C)cc(C(=O)N2CCc3c(c(-c4nc(C5CC5)no4)nn3C)C2)c1	-34	-22	-2	-12
CSC1=N/C(=C/c2ccccc2)C(=O)N1c1ccc(F)c(Cl)c1	14	25	33*	22
CCC/C=C/C1CC(=O)c2c(CC(=O)O)cc(OC)c(O)c2O1 (configuration not stated)	4	10	-2	10
O=C(COc1ccccc1-c1nnc(-c2ccccc2)o1)Nc1ccc(F)cc1F	3	84*	35*	13

Compound activity as filed in PubChem BioAssay.
